Source: the supplement of paper PMC12067926

Experiments:
Assay in all cases: relative growth (AUC of 72 h growth curve relative to DMSO control, dAUC) (ratio); higher = more growth (less inhibition), active = hit call of the paper
Conditions in all cases: 20 µM;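 active = growth AUC significantly below the DMSO wells by Dunnett test; inactive = the rest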
[1] = test system: Aeromonas 1 (Aeromonas sp. AE235)
How it was run: (§1)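 Bacterial isolates from Icelandic stream sediments and Silwood Park soil, plus whole sediment communities, were grown to carrying capacity in Luria–Bertani medium, then diluted 1:100 into 96-well plates with each chemical at 20 µM (1% DMSO). A600 was read hourly for 72 h on a plate reader, with brief shaking before each read. Relative growth (dAUC) is the spline-integrated area under the growth curve, averaged over three biological replicates and divided by the mean of the DMSO controls.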

[2] = test system: Aeromonas 2 (Aeromonas sobria)
How it was run: as §1

[3] = test system: Aeromonas 3 (Aeromonas popoffii)
How it was run: as §1

[4] = test system: Argrobacterium 1 (Agrobacterium sp.)
How it was run: as §1

[5] = test system: Arthrobacter 1 (Arthrobacter humicola)
How it was run: as §1

[6] = test system: Arthrobacter 2 (Arthrobacter humicola)
How it was run: as §1

[7] = test system: Arthrobacter 3 (Arthrobacter sp.)
How it was run: as §1

Community 4 = test system: Community 4
How it was run: as §1

Community 6 = test system: Community 6
How it was run: as §1

Community 7 = test system: Community 7
How it was run: as §1

Community 8 = test system: Community 8
How it was run: as §1

Community 9 = test system: Community 9
How it was run: as §1

[8] = test system: Flavobacterium 1 (Flavobacterium glaciei)
How it was run: as §1

[9] = test system: Flavobacterium 2 (Flavobacterium succinicans)
How it was run: as §1

[10] = test system: Hymenobacter 1 (Hymenobacter glaciei)
How it was run: as §1

[11] = test system: Microbacterium 1 (Microbacterium arborescens)
How it was run: as §1

[12] = test system: Neobacillus 1 (Neobacillus soli)
How it was run: as §1

[13] = test system: Oryzobacter 1 (Oryzobacter terrae)
How it was run: as §1

[14] = test system: Paenibacillus 1 (Paenibacillus castaneae)
How it was run: as §1

Measured: relative growth

CC1(C)C(C=C(Cl)Cl)C1C(=O)OC(C#N)c1cccc(Oc2ccccc2)c1 (centres undefined)
inactive: [1] 0.976 | [2] 1.04 | [3] 1.08 | [4] 1.07 | [5] 1.28 | [6] 0.971 | [7] 1.03 | Community 4 1.1 | Community 6 1.12 | Community 7 0.963 | Community 8 1.08 | Community 9 1.12 | [8] 0.979 | [9] 1.05 | [10] 1.08 | [11] 1.03 | [12] 1.02 | [13] 1.07 | [14] 1

CCOc1cc(Oc2ccc(C(F)(F)F)cc2Cl)ccc1[N+](=O)[O-]
active: [14] 0.735
inactive: [1] 0.962 | [2] 0.975 | [3] 0.966 | [4] 1.01 | [5] 1.02 | [6] 0.848 | [7] 1.01 | Community 4 0.905 | Community 6 0.907 | Community 7 0.968 | Community 8 1.04 | Community 9 0.975 | [8] 1.05 | [9] 0.971 | [10] 1.03 | [11] 1.07 | [12] 1.01 | [13] 1.03

COCC(=O)N(c1c(C)cccc1C)C(C)C(=O)OC (centres undefined)
inactive: [1] 1.03 | [2] 1.04 | [3] 1.04 | [4] 1.01 | [5] 0.944 | [6] 0.862 | [7] 0.994 | Community 4 1.05 | Community 6 1.03 | Community 7 1.08 | Community 8 0.993 | Community 9 1.09 | [8] 0.939 | [9] 0.99 | [10] 1.03 | [11] 1.02 | [12] 0.986 | [13] 1.01 | [14] 1.03

O=C(NCCc1ncc(C(F)(F)F)cc1Cl)c1ccccc1C(F)(F)F
inactive: [1] 0.997 | [2] 0.977 | [3] 0.973 | [4] 1.13 | [5] 0.873 | [6] 0.931 | [7] 1.01 | Community 4 0.994 | Community 6 0.939 | Community 7 0.935 | Community 8 0.961 | Community 9 1.05 | [8] 0.987 | [9] 0.962 | [10] 0.995 | [11] 1.02 | [12] 0.981 | [13] 1.11 | [14] 0.935

COP(=O)(NC(C)=O)SC (centres undefined)
inactive: [1] 1.02 | [2] 0.995 | [3] 0.998 | [4] 1.03 | [5] 0.984 | [6] 0.906 | [7] 1.05 | Community 4 1.01 | Community 6 0.892 | Community 7 0.831 | Community 8 0.99 | Community 9 1.03 | [8] 1.06 | [9] 0.982 | [10] 1 | [11] 1.01 | [12] 1.01 | [13] 1.04 | [14] 0.959

CCOC(=O)CC(SP(=S)(OC)OC)C(=O)OCC (centres undefined)
inactive: [1] 1.06 | [2] 0.992 | [3] 1.02 | [4] 1.01 | [5] 1.22 | [6] 1.05 | [7] 0.98 | Community 4 1.15 | Community 6 1.09 | Community 7 1.04 | Community 8 0.99 | Community 9 1.14 | [8] 1.02 | [9] 1.02 | [10] 1.02 | [11] 1 | [12] 1.06 | [13] 1.1 | [14] 1.02

C#CCOc1ccc(CCNC(=O)C(OCC#C)c2ccc(Cl)cc2)cc1OC (centres undefined)
inactive: [1] 0.978 | [2] 0.985 | [3] 1 | [4] 1.05 | [5] 1.04 | [6] 0.935 | [7] 0.953 | Community 4 0.951 | Community 6 1.02 | Community 7 1 | Community 8 1.05 | Community 9 0.995 | [8] 0.963 | [9] 0.928 | [10] 1.04 | [11] 1.02 | [12] 0.98 | [13] 1.02 | [14] 0.851

CCc1cccc(C)c1N(C(=O)CCl)[C@@H](C)COC
inactive: [1] 1.01 | [2] 0.962 | [3] 0.992 | [4] 1 | [5] 1.08 | [6] 0.89 | [7] 1.02 | Community 4 1.01 | Community 6 0.968 | Community 7 1.12 | Community 8 1.05 | Community 9 0.948 | [8] 0.984 | [9] 0.967 | [10] 1.04 | [11] 1.04 | [12] 0.981 | [13] 1.06 | [14] 0.974

CCOc1ccc(C(C)(C)COCc2cccc(Oc3ccccc3)c2)cc1
inactive: [1] 1.01 | [2] 1.02 | [3] 1.02 | [4] 1.04 | [5] 1.01 | [6] 0.801 | [7] 0.816 | Community 4 0.901 | Community 6 0.979 | Community 7 1.04 | Community 8 1.06 | Community 9 0.965 | [8] 0.785 | [9] 0.958 | [10] 0.929 | [11] 1.04 | [12] 0.881 | [13] 1.05 | [14] 0.942

CCCSP(=O)(OCC)Oc1ccc(Br)cc1Cl (centres undefined)
1.27: [13]
inactive: [1] 1.02 | [2] 1.02 | [3] 0.994 | [4] 1.12 | [5] 0.894 | [6] 0.745 | [7] 0.973 | Community 4 0.833 | Community 6 0.83 | Community 7 1.01 | Community 8 0.96 | Community 9 0.866 | [8] 1.01 | [9] 0.919 | [10] 0.98 | [11] 1.01 | [12] 0.965 | [14] 0.925

CNC(=O)CSP(=S)(OC)OC
inactive: [1] 0.944 | [2] 0.984 | [3] 0.967 | [4] 1.02 | [5] 1.04 | [6] 0.992 | [7] 0.978 | Community 4 0.765 | Community 6 0.957 | Community 7 1.12 | Community 8 0.999 | Community 9 0.921 | [8] 1.06 | [9] 0.966 | [10] 0.971 | [11] 1 | [12] 0.948 | [13] 1.07 | [14] 0.975

Clc1ccc(C(c2ccc(Cl)cc2)C(Cl)(Cl)Cl)cc1
active: [5] 0.353 | [6] 0.211 | [7] 0.316
inactive: [1] 0.999 | [2] 0.972 | [3] 0.973 | [4] 1.02 | Community 4 0.976 | Community 6 0.983 | Community 7 1.11 | Community 8 0.997 | Community 9 1.03 | [8] 0.767 | [9] 0.979 | [10] 0.976 | [11] 0.973 | [12] 1.1 | [13] 1.06 | [14] 0.913

O=C(Nc1ccccc1-c1ccc(Cl)cc1)c1cccnc1Cl
inactive: [1] 1.02 | [2] 0.995 | [3] 1.04 | [4] 0.962 | [5] 0.891 | [6] 1.01 | [7] 0.869 | Community 4 1.01 | Community 6 1.01 | Community 7 1 | Community 8 1.03 | Community 9 0.999 | [8] 1.04 | [9] 1 | [10] 1.11 | [11] 1.01 | [12] 1.06 | [13] 0.99 | [14] 1.02

C/C(=N\C#N)N(C)Cc1ccc(Cl)nc1
inactive: [1] 0.986 | [2] 1.01 | [3] 1.04 | [4] 0.965 | [5] 1.03 | [6] 0.972 | [7] 0.973 | Community 4 1 | Community 6 1.05 | Community 7 1.02 | Community 8 1.05 | Community 9 0.986 | [8] 0.92 | [9] 1.02 | [10] 0.997 | [11] 0.997 | [12] 0.993 | [13] 1.07 | [14] 1.06

CC(C)OC(=O)C(C(=O)OC(C)C)=C1SCCS1
inactive: [1] 0.961 | [2] 0.967 | [3] 0.993 | [4] 1.02 | [5] 1.02 | [6] 0.922 | [7] 0.975 | Community 4 0.901 | Community 6 0.886 | Community 7 1.15 | Community 8 1 | Community 9 0.964 | [8] 0.993 | [9] 0.947 | [10] 1.09 | [11] 1.02 | [12] 1.01 | [13] 1.12 | [14] 0.965

CN(C)C(CSS(=O)(=O)O)CSS(=O)(=O)O
inactive: [1] 0.987 | [2] 0.976 | [3] 0.992 | [4] 0.997 | [5] 1.02 | [6] 1.04 | [7] 1.04 | Community 4 1.04 | Community 6 0.914 | Community 7 1 | Community 8 1.02 | Community 9 0.942 | [8] 1.09 | [9] 1 | [10] 1.07 | [11] 1.06 | [12] 1 | [13] 1.13 | [14] 0.935
